# Screening data from PubChem BioAssay.
# A selection: hits, their analogues and other compounds. The true share with any hit is near 12%.
# USP28 inh: inhibitors of human USP28 deubiquitinase | 3% of 47,000 active | Ubiquitin carboxyl-terminal hydrolase 28 (Homo sapiens), Q96RU2 | purified USP28, Ub-rhodamine cleavage fluorescence, 30 min | AID 1645857, 2021 | inhibition, % at 25 µM
# USP17 inh: inhibitors of human USP17 deubiquitinase | Ubiquitin carboxyl-terminal hydrolase 17-like protein 5 (Homo sapiens), A8MUK1 | purified USP17, Ub-rhodamine cleavage fluorescence, 3 h | inhibition, % at 50 µM | 6.5% of 47,000 active | AID 1645855, 2021
# OTUD3 inh: inhibitors of human OTUD3 deubiquitinase | 0.7% of 47,000 active | inhibition, % at 25 µM | purified OTUD3, Ub-rhodamine fluorescence, 2 h | OTU domain-containing protein 3 (Homo sapiens), Q5T2D3
# USP30 inh: inhibitors of human USP30 deubiquitinase; Ubiquitin carboxyl-terminal hydrolase 30 (Homo sapiens), Q70CQ3; purified USP30, Ub-rhodamine cleavage fluorescence; inhibition, % at 25 µM; 5.3% of 47,000 active
# Target sequence (Q70CQ3 whole entry, looked up): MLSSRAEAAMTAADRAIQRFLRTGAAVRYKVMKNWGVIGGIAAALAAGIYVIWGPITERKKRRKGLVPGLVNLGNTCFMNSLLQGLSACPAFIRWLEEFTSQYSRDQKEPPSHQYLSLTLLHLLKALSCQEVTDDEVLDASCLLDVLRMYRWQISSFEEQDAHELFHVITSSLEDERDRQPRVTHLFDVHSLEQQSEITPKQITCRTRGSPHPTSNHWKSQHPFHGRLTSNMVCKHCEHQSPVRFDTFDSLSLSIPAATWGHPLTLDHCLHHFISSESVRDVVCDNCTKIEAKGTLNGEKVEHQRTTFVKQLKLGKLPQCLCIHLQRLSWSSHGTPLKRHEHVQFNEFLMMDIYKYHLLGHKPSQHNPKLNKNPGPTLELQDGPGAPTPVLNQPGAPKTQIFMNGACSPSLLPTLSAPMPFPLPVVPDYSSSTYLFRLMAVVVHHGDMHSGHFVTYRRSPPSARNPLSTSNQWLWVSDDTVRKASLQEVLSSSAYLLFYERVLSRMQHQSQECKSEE
# Active calls of the source: *; . = not tested or not shown. Cut-off read from the data, not from the text of the source: active = inhibition above about 30%; inactive = the rest.
SMILES,USP28 inh,USP17 inh,OTUD3 inh,USP30 inh
CSc1ncccc1C(=O)Nc1ccnn1Cc1ccccc1,-9.2,-11.9,-4.7,-8.3
COc1cccc(/C=C/C(=O)NCc2nnc3c(C(F)(F)F)cc(Cl)cn23)c1,-5.8,-13.9,-8.1,-42.0
CCn1c(SCc2nc(-c3cc(OC)ccc3OC)no2)nnc1-c1ccccc1,-4.9,-2.6,0.1,0.5
O=C(NC1CC2(CCCC2)Oc2ccccc21)c1cnccn1 (stereo not drawn),-5.1,-6.6,-0.7,1.5
COc1ccccc1-c1noc(Cn2cnc3c(nnn3Cc3ccc(F)cc3)c2=O)n1,3.5,-4.0,-2.1,15.4
COc1ccc(S(=O)(=O)N(Cc2ccc3c(c2)CCO3)C2CC2)cc1,0.0,18.5,13.5,12.8
O=C(Nc1ccccc1Oc1ccccc1)C(c1ccccc1)c1ccccc1,22.0,23.1,18.9,36.9*
COc1ccc2c(C)c(CC(=O)N3CCN(c4ccccc4)CC3)c(=O)oc2c1,8.5,-11.5,9.3,12.0
O=C(Nc1ccccc1F)c1ccc(C(=O)c2ccccc2)cc1,13.0,34.9*,1.1,13.5
COc1ccccc1NC(=O)Cn1cc(C(=O)c2ccc(C)cc2)c(=O)c2ccccc21,1.9,62.2*,7.9,9.0
Cc1ccc(S(=O)(=O)NC(C(=O)N=c2sc3ccccc3n2C)C(C)C)cc1 (stereo not drawn),14.6,62.8*,-5.0,-22.7
Fc1ccc(CSc2nnc(-c3ccccn3)n2Cc2ccco2)cc1,56.3*,1.3,4.2,23.0
CC(=O)N1CCCC(c2nc(C)cc(-c3cc(F)ccc3C(=O)O)n2)C1 (stereo not drawn),7.4,7.1,7.9,63.7*
COc1ccc(CCNC(=O)CSc2cc(=O)n(C)c3cc(Cl)ccc23)cc1OC,5.9,37.6*,4.4,29.8
O=C(C1CCN(S(=O)(=O)c2cc(F)ccc2F)CC1)N1CCc2sccc2C1,6.9,33.3*,-2.4,-1.1
O=C(Cc1ccc(-n2c(=O)c3ccccc3n(Cc3cccc([N+](=O)[O-])c3)c2=O)cc1)NC1CCCC1,13.7,22.5,19.7,21.0
C[C@H]1C(=O)N(C)[C@@H]2CCN(S(=O)(=O)c3ccc(F)cc3)[C@@H]2C(=O)N1C,3.9,8.9,8.6,14.7
COc1ccc2nc(N(Cc3ccncc3)C(=O)c3ccccc3)sc2c1,0.0,2.7,0.0,-4.5
N#Cc1c(F)cccc1N1CCC(C2CCCCCN2C(=O)C2CC2)CC1 (stereo not drawn),24.7,15.1,22.5,34.4*
COc1cc(OC)cc(C(=O)N2CCC(C(=O)Nc3ccc4c(c3)OCCO4)CC2)c1,49.3*,-12.6,-9.6,-26.0
Cc1ccc(C(=O)NCC2COCCO2)cc1NC(=O)c1nsc2ccccc12 (stereo not drawn),-4.6,-17.8,-8.3,-4.4
CSc1nc(SCC(N)=O)c2c3c(sc2n1)COC(C)(C)C3,28.9,61.1*,18.5,44.4*
COc1ccc(C2CC(c3ccc(Cl)cc3)N(C(=O)C(C)(C)C)c3ncnn32)cc1 (stereo not drawn),-3.5,9.6,0.0,2.9
CS(=O)(=O)N1CCN(c2ccccc2NC(=O)COc2ccc(Br)cc2)CC1,.,93.4*,-0.5,.
CC(=O)N1CCc2nnc(C3CCCN3C(=O)CC3CCCCC3)n2CC1 (stereo not drawn),7.7,8.6,8.4,14.3
SMILES,USP28 inh,USP17 inh,OTUD3 inh,USP30 inh
O=C1NCCCC1Cc1ccc(-c2cccc(C(=O)N3CCc4ccccc4C3)c2)cc1 (stereo not drawn),20.0,55.0*,-0.1,35.2*
COc1ccc(CN(C(=O)COc2ccc(Cl)cc2C)C2CCS(=O)(=O)C2)cc1OC (stereo not drawn),-5.1,-1.9,-1.5,0.0
COc1ccccc1-c1noc2ncnc(NCCN3CCCC3)c12,-7.4,-9.7,-6.0,-28.7
CCc1ccc(NC(=O)c2nnn(-c3cccc(C)c3)c2C)cc1,40.6*,0.8,-0.4,-14.8
CCOc1ccc(NC(=O)c2cc(-c3ccccc3)c(N3CCOCC3)s2)cc1,5.1,53.3*,18.8,12.8
COc1ccc(NC(=O)C2CCCN(S(=O)(=O)N3CCCCCC3)C2)cc1 (stereo not drawn),16.2,51.4*,14.1,6.2
CN1C[C@H]2C3(CCN(S(=O)(=O)c4ccccc4)CC3)CC[C@@]2(C(=O)N(C)C)C1,-2.5,-1.8,1.1,10.2
Cc1ccc(NS(=O)(=O)c2cc(-c3noc(C)n3)cs2)c(C)c1,6.1,10.6,3.3,-0.5
Cc1ccccc1CNC(=O)C1CCCN(S(=O)(=O)N2CCCCCC2)C1 (stereo not drawn),0.0,-4.6,-0.3,39.2*
COc1ccc(S(=O)(=O)N(CC(=O)N2CCCc3ccccc32)Cc2ccccc2)cc1,1.4,1.3,4.7,-0.1
